BAZ2B block = BAZ2B (human) inhibition | AID 504333 | 360,000 tested, 4.4% active | Q9UIF8 | AlphaScreen BAZ2B-H3K14Ac peptide displacement | Potency, µM (series often up to 114 µM), hits mostly inhibitors; further: nearly all actives have a fitted effect of over 60% in size
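AlphaScreen luminescence quantifies BAZ2B engagement of H3K14Ac peptide; the protein and biotinylated peptide are both at 50 nM final, buffer PBS pH 7.4 with 0.01% Tween-20, all steps at room temperature.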
JMJD2A Tudor = inhibitors of human JMJD2A Tudor domain; AlphaScreen JMJD2A-Tudor / H3K4me3 peptide binding; Potency, µM (titrated, usually from 114 µM), hits mostly inhibitors; O75164; 390,000 tested, 4.4% active; further: nearly all actives have a fitted effect of over 50% in size
Target sequence (O75164 whole entry, looked up, the tested form may be a part): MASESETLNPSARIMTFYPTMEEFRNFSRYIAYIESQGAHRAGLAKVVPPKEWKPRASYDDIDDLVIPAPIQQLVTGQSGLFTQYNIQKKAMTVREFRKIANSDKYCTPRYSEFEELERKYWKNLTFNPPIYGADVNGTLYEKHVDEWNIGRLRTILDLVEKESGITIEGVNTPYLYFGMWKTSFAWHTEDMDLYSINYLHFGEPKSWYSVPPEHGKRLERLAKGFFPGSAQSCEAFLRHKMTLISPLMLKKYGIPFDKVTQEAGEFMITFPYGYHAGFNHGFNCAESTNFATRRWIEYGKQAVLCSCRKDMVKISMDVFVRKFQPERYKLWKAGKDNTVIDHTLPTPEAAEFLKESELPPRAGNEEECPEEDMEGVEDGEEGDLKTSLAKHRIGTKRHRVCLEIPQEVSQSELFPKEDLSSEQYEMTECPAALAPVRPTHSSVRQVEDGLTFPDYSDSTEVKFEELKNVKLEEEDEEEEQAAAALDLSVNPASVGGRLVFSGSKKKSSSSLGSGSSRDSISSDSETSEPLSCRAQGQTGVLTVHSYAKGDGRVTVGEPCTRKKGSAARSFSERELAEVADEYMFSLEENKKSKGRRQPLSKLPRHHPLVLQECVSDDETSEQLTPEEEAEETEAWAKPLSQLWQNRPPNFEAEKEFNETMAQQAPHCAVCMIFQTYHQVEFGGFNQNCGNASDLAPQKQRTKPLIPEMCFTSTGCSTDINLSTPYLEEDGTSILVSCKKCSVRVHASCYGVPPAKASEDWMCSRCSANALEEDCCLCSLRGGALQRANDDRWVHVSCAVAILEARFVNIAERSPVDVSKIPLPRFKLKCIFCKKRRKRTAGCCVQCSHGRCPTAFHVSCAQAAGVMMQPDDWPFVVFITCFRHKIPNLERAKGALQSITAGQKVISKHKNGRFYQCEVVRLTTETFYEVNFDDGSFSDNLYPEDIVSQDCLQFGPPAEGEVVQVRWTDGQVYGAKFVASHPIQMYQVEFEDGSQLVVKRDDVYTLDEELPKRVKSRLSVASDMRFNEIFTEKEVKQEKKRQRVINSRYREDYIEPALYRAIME
Six1-Eya2 blk = blocks human Six1 binding to Eya2 | activity change, % (concentration not given with the values) | 360,000 tested, 0.56% active | Q15475+O00167 | AlphaScreen GST-Six1/His-Eya2 binding, biochemical; stronger effect = lower value | AID 651725; in the data active means activity change below about -65%; inconclusive means mostly about -30% to -63%
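Six1/Eya2 binding was read as AlphaScreen signal after compounds were pinned into GST-Six1 plus His-tagged Eya2 (5X stock 250/500 nM) in pH 8.0 Tris/NaCl/TCEP buffer, beads added, then incubated 1 h, 37 C, dark.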
G9a block = inhibitors of human histone lysine methyltransferase G9a; AID 504332; Potency, µM (series often up to 102 µM), most hits filed as inhibitors; G9a H3K9 monomethylation, AlphaScreen, 2 h; 350,000 tested, 8.8% active; further: nearly all actives have a fitted effect of over 75% in size
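G9a (20 nM) preincubated 15 min RT with compounds, then 500 nM biotinylated H3K9 peptide and 20 uM SAM added; 2 h RT reaction. Monomethyl-H3K9 product detected by AlphaScreen with anti-H3K9me1 antibody, streptavidin donor and anti-rabbit IgG acceptor beads.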
HP1b chromo inh = blocks HP1-beta chromodomain binding to methylated histone tails. AlphaScreen HP1-beta / biotin-H3K9me3 peptide binding. Potency, µM (doses to about 114 µM), most hits filed as inhibitors. 390,000 tested, 0.56% active. AID 540317; further: nearly all actives have a fitted effect of over 70% in size
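HP1-beta protein (50 nM final) preincubated 30 min at room temperature with biotinylated H3(1-18)K9me3 peptide (50 nM) in PBS pH 7.4, 0.01% Tween-20, then compound added for 30 min. AlphaScreen streptavidin donor/nickel chelate acceptor beads (10 ug/mL final), 30 min dark, luminescence read.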
CtBP-E1A blk = CtBP/E1A binding inhibition; AID 651724; activity change, % (no concentration beside the values); AlphaScreen GST-E1A/His-CtBP binding, 1536-well; stronger effect = lower value; 340,000 tested, 0.49% active; in the data active means activity change below about -65%; inconclusive means mostly about -30% to -63%
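GST-E1A and His-tagged CtBP (125 nM each as 5X stock) were preincubated with pin-transferred compound for 2 h at 37 °C in the dark, then glutathione donor and nickel acceptor beads were added for 1 h before AlphaScreen reading.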
Of the large screens only hits and unclear results are named; the others gave an inactive call. In the library only some 10% were active in any assay of this set; here they are far more common. Unless noted, the call rests on the fitted dose curve; in most records, active means well fitted inhibition curve with a large enough effect; inconclusive means small, poorly fitted or top-dose-only effect; inactive means no such curve, though single readings can be large or run the other way.

N#Cc1ccc(C(=O)OCC(=O)N2CCCCCC2)cc1	G9a block 22µM
Cc1ccc(S(=O)(=O)N=Nc2c(O)[nH]c3ccccc23)cc1C	JMJD2A Tudor 35µM, G9a block 4.5µM
Cc1ccc(C(=O)NC(=S)Nc2ccc3c(c2)OCCO3)c(C)c1	BAZ2B block inconclusive, JMJD2A Tudor inconclusive, G9a block inconclusive
CCCCn1cc(S(=O)(=O)c2ccccc2)c(=O)c2cc(F)c(N3CCN(CCC)CC3)cc21	none (no result: Six1-Eya2 blk, CtBP-E1A blk)
CCOC(=O)c1ccc(NC(=O)CC2C(=O)N(c3cccc(OC)c3)C(=O)N2Cc2ccc(OC)cc2)cc1 (stereo not given)	none (no result: Six1-Eya2 blk, CtBP-E1A blk)
Cc1ccccc1C(=O)N1CCC(N2CCN(Cc3ccc(F)cc3)C(=O)C2=O)CC1	none (no result: Six1-Eya2 blk, CtBP-E1A blk)
Cn1c(=Nc2ccc(N3CCOCC3)cc2)ccc2ccccc21	BAZ2B block inconclusive, G9a block inconclusive
COC(=O)c1ccc(NS(=O)(=O)c2ccc3c(c2)n(C)c(=O)n3C)cc1	BAZ2B block inconclusive
CSCCC(NC=C1C(=O)OC(C)(C)OC1=O)C(=O)O (stereo not given)	JMJD2A Tudor 79µM
C=CCCC(=O)Nc1nc(C)c(-c2csc(Nc3ccccc3OC)n2)s1	BAZ2B block inconclusive, JMJD2A Tudor inconclusive, G9a block 25.1µM (no result: CtBP-E1A blk)
CCOC(=O)c1cnn2c(N)c(C#N)cnc12	BAZ2B block inconclusive, JMJD2A Tudor inconclusive, G9a block 45µM (no result: CtBP-E1A blk)
CCc1ccccc1NC(=O)c1cc2nc(-c3ccc(Br)cc3)cc(C(F)(F)F)n2n1	none (no result: Six1-Eya2 blk, CtBP-E1A blk)
CC(=O)c1c(C)[nH]c(C(=O)OCc2ccccc2)c1C	BAZ2B block inconclusive
O=C1c2ccccc2C(=O)N1c1ccncc1	none (no result: BAZ2B block, Six1-Eya2 blk, G9a block, HP1b chromo inh, CtBP-E1A blk)
O=C(COC(=O)CCCOc1ccc(Cl)cc1Cl)Nc1cccc(Cl)c1	none
Cc1ccc2c(c1)c1c3n2CCN(C(=O)c2ccc(C(F)(F)F)cc2)C3CCC1 (stereo not given)	BAZ2B block 28µM, JMJD2A Tudor inconclusive, G9a block inconclusive (no result: Six1-Eya2 blk, CtBP-E1A blk)
Cc1cccc(N2CCN(C(=O)c3sc4nc5n(c(=O)c4c3C)CCC5)CC2C)c1 (stereo not given)	G9a block inconclusive (no result: Six1-Eya2 blk, CtBP-E1A blk)
COc1ccc2ccccc2c1C1CC(=O)N2CN(C)CSC2=C1C#N (stereo not given)	BAZ2B block inconclusive, JMJD2A Tudor 28.2µM, G9a block 1.58µM, HP1b chromo inh inconclusive
Cc1ccc2c(c1)c1c3n2CCN(CCC(=O)O)C3CCC1 (stereo not given)	BAZ2B block inconclusive, G9a block 45µM
CCOC(=O)C1CCCN(C(=O)c2ccc3[nH]c4c(c3c2)CC(C)CC4)C1 (stereo not given)	BAZ2B block 50.1µM, JMJD2A Tudor inconclusive, G9a block inconclusive, HP1b chromo inh inconclusive
CCOc1ccc(NC(=S)N(CCCN2CCCC2)Cc2cccn2Cc2ccc(Cl)cc2)cc1	BAZ2B block inconclusive, JMJD2A Tudor inconclusive, G9a block 40µM
CC(=O)c1ccc(S(=O)(=O)Nc2ccc(N3CCOCC3)cc2)cc1	G9a block 28µM
Cc1nc2c(C(=O)NCc3ccc4c(c3)OCO4)c[nH]n2c(=O)c1Cl	CtBP-E1A blk inconclusive
Cc1nn(-c2ccccc2)c(N)c1N=Nc1cccc(S(=O)(=O)N2CCOCC2)c1	BAZ2B block 28µM, JMJD2A Tudor inconclusive, G9a block inconclusive, HP1b chromo inh inconclusive
Cn1c(C(O)C(O)c2ccccc2)nc2ccccc21 (stereo not given)	none (no result: CtBP-E1A blk)
CCC(c1nnnn1Cc1ccccc1)N1CCN(c2ccccc2)CC1 (stereo not given)	none
O=C(COc1ccccc1[N+](=O)[O-])N1CCC(c2nc3ccccc3o2)CC1	none (no result: Six1-Eya2 blk, CtBP-E1A blk)
FC(F)Oc1ccc(/C=N/c2c(-c3ccc(OC(F)F)cc3)nc3n2CCS3)cc1	BAZ2B block inconclusive, JMJD2A Tudor 50.1µM, G9a block inconclusive, HP1b chromo inh inconclusive
COc1cc(OC)cc(C(=O)NNC(=O)c2ccccn2)c1	Six1-Eya2 blk -92, CtBP-E1A blk -90
C/C(=N\Nc1ccc(S(=O)(=O)Nc2ccc(Cl)cc2)cc1[N+](=O)[O-])c1ccc(N2CCOCC2)cc1	BAZ2B block 7.9µM, JMJD2A Tudor 5µM, G9a block 8.9µM, HP1b chromo inh inconclusive
Cc1cc(NS(=O)(=O)c2cn(C)c(C)n2)ccc1Br	none (no result: Six1-Eya2 blk, CtBP-E1A blk)
Cc1ccc(-c2nnc(SCC(=O)NC(C)(C)C)nc2-c2ccc(C)cc2)cc1	JMJD2A Tudor inconclusive, G9a block inconclusive (no result: Six1-Eya2 blk, CtBP-E1A blk)
CSc1nnc(N2C(=O)C(O)=C(C(=O)c3ccc(C)o3)C2c2ccc(C)cc2)s1 (stereo not given)	BAZ2B block inconclusive (no result: CtBP-E1A blk)
COCCCn1c(=S)[nH]c2ncccc2c1=O	JMJD2A Tudor inconclusive, G9a block 45µM
COc1ccc(CCNCC(O)COc2cccc(C(C)=O)c2)cc1OC (stereo not given)	BAZ2B block 71µM, JMJD2A Tudor 25µM, HP1b chromo inh inconclusive
